Laboratory results reported in PubChem BioAssay (NCATS).
Inconclusive results are not listed. Unless noted, the call rests on the fitted dose curve; in most records, active means well fitted curve in either direction with a large enough effect (not every such curve was filed as active); inconclusive means small, poorly fitted or top-dose-only effect, or another doubt; inactive means flat fitted curve, though single readings scatter.

Experiments:
[1] = AP1 Signaling Pathway (AID 357); settings: ME-180 AP-1-bla reporter, EGF-induced, beta-lactamase ratio, 5 h; at 17.2 µM (top of the series) unless noted;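 further: ME-180 reporter cells stimulated with EGF at its EC50 level; on the % scale 0 is the no-effect control and ±100 the full control effect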
How it was run: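 First, ME-180 AP-1-bla cells were cultured overnight at 37 °C in low-serum Opti-MEM. Next, titrated compounds with EC50 EGF were incubated 5 hours. Finally, CCF4 was added for 2.5 hours and the 460/530 nm ratio recorded.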

[2] = NFAT Signaling Pathway (AID 444); settings: Jurkat NFAT-bla M1, carbachol, beta-lactamase ratio, 5 h; at 17.2 µM (top of the series) unless noted;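 further: carbachol stimulus at about its EC50 of 1 µM final; on the % scale 0 is the no-effect control and ±100 the full control effect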
How it was run: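 Jurkat cells carrying an NFAT-driven β-lactamase reporter and co-transfected muscarinic M1 receptor were treated with compound plus carbachol (1 uM final, an EC50 level) for 5 h at 37 °C. CCF4 loading followed for 1 h at RT; 460/530 nm ratio gave %activity.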

[3] = Stat Signaling Pathway (AID 446); settings: ME-180 SIE beta-lactamase reporter, IL-6 stimulated, 5 h; at 17.2 µM (top of the series) unless noted;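 further: ME-180 cervical cancer cells given 40 pM IL-6 alongside compound; SIE-controlled beta-lactamase reporter measured as 460/530 nm FRET emission ratio; on the % scale 0 is the no-effect control and ±100 the full control effect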
How it was run: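 Screening format detects activators and inhibitors alike: ME-180 SIE-bla cells stimulated at 40 pM IL-6 for 5 hrs with compound, then dual-emission beta-lactamase read at 405 nm excitation.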

[4] = molecular target: Glucocorticoid receptor (Homo sapiens) (UniProt P04150); assay: GR-GFP Redistribution (AID 450;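 active means compounds whose dose series gives a full or clear partial fitted curve of increased nuclear translocation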; further: potency means the concentration at half of the fitted maximal effect)
Sequence of Glucocorticoid receptor (Homo sapiens) (P04150 whole entry, looked up): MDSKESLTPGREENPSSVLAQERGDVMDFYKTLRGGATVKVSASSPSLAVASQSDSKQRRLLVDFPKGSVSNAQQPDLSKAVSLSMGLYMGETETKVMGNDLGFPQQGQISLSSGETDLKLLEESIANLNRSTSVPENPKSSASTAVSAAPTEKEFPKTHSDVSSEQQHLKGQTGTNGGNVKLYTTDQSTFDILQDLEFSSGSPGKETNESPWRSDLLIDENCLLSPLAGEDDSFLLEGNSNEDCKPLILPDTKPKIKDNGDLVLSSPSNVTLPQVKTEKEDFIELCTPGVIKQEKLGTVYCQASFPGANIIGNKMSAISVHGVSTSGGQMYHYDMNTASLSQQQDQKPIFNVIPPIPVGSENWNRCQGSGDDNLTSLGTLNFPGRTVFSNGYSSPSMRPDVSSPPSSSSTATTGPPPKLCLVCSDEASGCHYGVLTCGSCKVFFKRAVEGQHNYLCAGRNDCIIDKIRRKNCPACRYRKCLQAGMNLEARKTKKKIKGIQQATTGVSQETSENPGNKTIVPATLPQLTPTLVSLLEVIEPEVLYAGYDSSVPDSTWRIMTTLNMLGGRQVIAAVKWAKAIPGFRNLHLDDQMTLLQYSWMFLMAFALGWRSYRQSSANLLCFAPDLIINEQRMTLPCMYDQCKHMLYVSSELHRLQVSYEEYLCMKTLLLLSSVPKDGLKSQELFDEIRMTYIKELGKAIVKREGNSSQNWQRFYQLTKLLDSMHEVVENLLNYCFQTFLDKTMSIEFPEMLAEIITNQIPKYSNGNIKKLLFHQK

CC(NC(=O)c1ccc(=O)oc1)c1ccccc1 (stereo not given)
inactive: activity change, negative = inhibition [1] 8.92% | activity change, negative = inhibition [2] 0.391% | activity, negative = inhibition [3] 6.96% | Potency [4] > 20.6 µM

C=CCOc1nc2c(c(=O)n(C)c(=O)n2C)n1Cc1ccc(Cl)cc1Cl
inactive: activity change, negative = inhibition [1] 4.26% | activity change, negative = inhibition [2] -9.88% | activity, negative = inhibition [3] -16.6% | Potency [4] > 20.6 µM

COc1ccc(OC)c(C2/C(=C(/O)c3ccccc3)C(=O)C(=O)N2Cc2ccco2)c1 (stereo not given)
inactive: activity change, negative = inhibition [1] -4.43% | activity change, negative = inhibition [2] 6% | activity, negative = inhibition [3] -9.05% | Potency [4] > 20.6 µM

c1cncc(Oc2cccc(Oc3cccnc3)c2)c1
inactive: activity change, negative = inhibition [1] -6.49% | activity change, negative = inhibition [2] -3.08% | activity, negative = inhibition [3] 29.4% | Potency [4] > 20.6 µM

N#C/C(C(=O)NCc1ccco1)=C1/SC(Cc2ccc(F)cc2)C(=O)N1c1ccccc1 (stereo not given)
inactive: activity change, negative = inhibition [1] 1.52% | activity change, negative = inhibition [2] -9.67% | activity, negative = inhibition [3] -22.9% | Potency [4] > 20.6 µM

O=C(CCN1CCc2ccccc21)c1ccc2c(c1)OCCO2
inactive: activity change, negative = inhibition [1] 7.14% | activity change, negative = inhibition [2] -15.2% | activity, negative = inhibition [3] 2.96% | Potency [4] > 20.6 µM

C=CCN(C)CCCNC(=O)/C=N/O
inactive: activity change, negative = inhibition [1] -0.81% | activity change, negative = inhibition [2] 2.2% | activity, negative = inhibition [3] 3.74% | Potency [4] > 20.6 µM

O=C1C(=O)N(Cc2cccnc2)C(c2ccccn2)/C1=C(/O)c1ccc(Br)cc1 (stereo not given)
inactive: activity change, negative = inhibition [1] -19.9% | activity change, negative = inhibition [2] 15.2% | activity, negative = inhibition [3] -10.5% | Potency [4] > 20.6 µM

CC(=O)c1c(N)nc2n(c1=O)CCCCC2
inactive: activity change, negative = inhibition [1] -12.6% | activity change, negative = inhibition [2] -9.74% | activity, negative = inhibition [3] 9.48% | Potency [4] > 20.6 µM

c1ccc(OCc2nn3c(-c4ccccn4)nnc3s2)cc1
inactive: activity change, negative = inhibition [1] -1.82% | activity change, negative = inhibition [2] -2.83% | activity, negative = inhibition [3] 0.158% | Potency [4] > 20.6 µM

c1csc(Cc2nn3c(-c4ccncc4)nnc3s2)c1
inactive: activity change, negative = inhibition [1] -25% | activity change, negative = inhibition [2] 5.73% | activity, negative = inhibition [3] -2.56% | Potency [4] > 20.6 µM

COc1ccc(NC(=O)C2CSC3c4ccccc4C(=O)N23)cc1 (stereo not given)
inactive: activity change, negative = inhibition [1] -4.43% | activity change, negative = inhibition [2] -13% | activity, negative = inhibition [3] 4.23% | Potency [4] > 20.6 µM

COC(=O)C(NC(C)=O)(Nc1ccc(Br)cc1)C(=O)OC
inactive: activity change, negative = inhibition [1] 8.16% | activity change, negative = inhibition [2] -1.04% | activity, negative = inhibition [3] 8.85% | Potency [4] > 20.6 µM

N#CC1(c2ccccc2)CCC(=NO)CC1 (stereo not given)
inactive: activity change, negative = inhibition [1] -5.72% | activity change, negative = inhibition [2] 8.2% | activity, negative = inhibition [3] 11.5% | Potency [4] > 20.6 µM

CCCCOc1ccc(C(=O)NCC(=O)NCC(=O)OCC)cc1
inactive: activity change, negative = inhibition [1] -0.159% | activity change, negative = inhibition [2] -7.6% | activity, negative = inhibition [3] -5.03% | Potency [4] > 20.6 µM

CCCCCCOc1ccc(N2C(=O)CC(N3CCN(C(=O)c4ccco4)CC3)C2=O)cc1 (stereo not given)
inactive: activity change, negative = inhibition [1] -1.51% | activity change, negative = inhibition [2] 13.8% | activity, negative = inhibition [3] -13.2% | Potency [4] > 20.6 µM

CN(C)CCCN1C(=O)C(O)=C(C(=O)c2cc3ccccc3o2)C1c1ccccc1 (stereo not given)
inactive: activity change, negative = inhibition [1] 8.55% | activity change, negative = inhibition [2] -4.4% | activity, negative = inhibition [3] 1.48% | Potency [4] > 20.6 µM

CC(=O)Nc1cccc(NC(=O)CSc2nc(C)c(C)c(C)c2C#N)c1
inactive: activity change, negative = inhibition [1] -13.8% | activity change, negative = inhibition [2] 8.76% | activity, negative = inhibition [3] -4.2% | Potency [4] > 20.6 µM

c1csc(-c2nn3c(C4CCCCC4)nnc3s2)c1
inactive: activity change, negative = inhibition [1] -6.89% | activity change, negative = inhibition [2] -19.6% | activity, negative = inhibition [3] 20.7% | Potency [4] > 20.6 µM

CC(=O)N[C@H]1C[C@@H]1c1ccccc1
inactive: activity change, negative = inhibition [1] 5.08% | activity change, negative = inhibition [2] -8.6% | activity, negative = inhibition [3] 12.8% | Potency [4] > 20.6 µM

CNS(=O)(=O)c1cccc2nsnc12
inactive: activity change, negative = inhibition [1] 6.07% | activity change, negative = inhibition [2] 4% | activity, negative = inhibition [3] 14.7% | Potency [4] > 20.6 µM

Cc1ccc2cc(CNC(C)C)c(=O)[nH]c2c1
inactive: activity change, negative = inhibition [1] 3.13% | activity change, negative = inhibition [2] -10.3% | activity, negative = inhibition [3] -4.43% | Potency [4] > 20.6 µM

CC1(C)CC(NC(=O)C23CCC(C)(/C(=N/O)C2)C3(C)C)CC(C)(C)N1 (stereo not given)
inactive: activity change, negative = inhibition [1] 1.22% | activity change, negative = inhibition [2] 10.5% | activity, negative = inhibition [3] 0.446% | Potency [4] > 20.6 µM

Cc1nnc2n(-c3ccccc3)c(=O)c3c4c(sc3n12)COC(C)(C)C4
inactive: activity change, negative = inhibition [1] 4.08% | activity change, negative = inhibition [2] -10.7% | activity, negative = inhibition [3] -0.141% | Potency [4] > 20.6 µM

COCCOC(=O)c1c(C)nc(SCC(=O)Nc2ccc(OC)cc2)c(C#N)c1-c1ccco1
inactive: activity change, negative = inhibition [1] -13.3% | activity change, negative = inhibition [2] -14.8% | activity, negative = inhibition [3] -16.8% | Potency [4] > 20.6 µM
